PglD DTNB: inhibitors of Campylobacter jejuni PglD acetyltransferase; actives 0.098% (n = 360,000); inhibition, % at 12.5 µM; purified PglD enzyme, DTNB colorimetric CoA detection; in the data active = inhibition above about 16%, passing the limit was not always enough
ALR H2O2 inh: blocks human ALR sulfhydryl oxidase activity; P55789; purified ALR, DTT oxidation, H2O2 HRP-luminol luminescence; inhibition, % (test concentration not listed); actives 3.8% (n = 290,000); AID 485317;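 active = mean replicate inhibition above about 79%, with every replicate also reaching it, limit read from the data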
Target sequence (P55789 whole entry, looked up): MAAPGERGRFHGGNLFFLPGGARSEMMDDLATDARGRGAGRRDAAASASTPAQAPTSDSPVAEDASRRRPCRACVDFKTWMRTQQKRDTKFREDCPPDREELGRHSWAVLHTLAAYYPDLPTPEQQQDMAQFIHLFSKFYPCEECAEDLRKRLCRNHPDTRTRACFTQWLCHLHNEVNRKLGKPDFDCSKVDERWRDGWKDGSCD
ARNT TACC3 PPI: ARNT/TACC3 interaction disruption | Q9Y6A5 | AlphaScreen His-ARNT PAS-B/GST-TACC3 binding, luminescence; TACC3 fragment carries E629A point mutation | inhibition, % at 9.99 µM | actives 0.66% (n = 390,000);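 active = mean inhibition of replicates at least 50% and at least half of replicates each reaching 50%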;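 note: 0% = complete ARNT plus TACC3 wells and 100% = ARNT alone without TACC3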
CendR NRP1 mod: alters CendR peptide binding to human NRP-1; O14786; FAM-RPARPAR peptide binding to NRP-1, fluorescence polarization; inhibition, % at 25 µM; actives 0.85% (n = 360,000); AID 602438;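 active = inhibition or corrected inhibition above about 18%, plus a signal ratio from 0.5 to 1.5, limit read from the data, passing the limit was not always enough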
PDI inh: inhibitors of human protein disulfide isomerase. P07237. AID 588391. PDI insulin aggregation turbidity, A650, 90 min. actives 0.052% (n = 350,000). inhibition, % at 10 µM;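 active = mean inhibition across replicates of 30% or more, whatever share of single replicates reach that level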
ERp5 block: inhibitors of human ERp5; ERp5 insulin aggregation, absorbance 650 nm, 90 min; AID 651711; inhibition, % at 9.99 µM; actives 0.05% (n = 350,000);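 active = mean replicate inhibition above about 25%, with every replicate also reaching it, limit read from the data, passing the limit was not always enough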
Target sequence (Q15084 whole entry, looked up): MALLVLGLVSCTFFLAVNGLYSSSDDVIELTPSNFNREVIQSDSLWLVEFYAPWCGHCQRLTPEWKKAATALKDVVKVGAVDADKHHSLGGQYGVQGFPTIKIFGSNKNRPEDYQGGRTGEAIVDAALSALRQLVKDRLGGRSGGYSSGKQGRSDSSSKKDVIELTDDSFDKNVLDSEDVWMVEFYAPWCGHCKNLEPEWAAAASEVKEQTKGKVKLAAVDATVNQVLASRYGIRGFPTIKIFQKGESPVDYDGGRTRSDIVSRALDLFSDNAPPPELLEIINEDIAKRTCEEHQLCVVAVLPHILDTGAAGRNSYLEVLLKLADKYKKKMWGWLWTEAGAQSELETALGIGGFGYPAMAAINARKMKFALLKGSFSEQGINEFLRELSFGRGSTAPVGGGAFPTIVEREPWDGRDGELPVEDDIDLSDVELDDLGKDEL
Active calls of the source: *; u = inconclusive; x = no result given. Shown is part of a subset that was picked to be rich in hits.

SMILES | PglD DTNB | ALR H2O2 inh | ARNT TACC3 PPI | CendR NRP1 mod | PDI inh | ERp5 block
CC1(C)CC2CC(C)(CN2C(=O)COC(=O)c2ccc(NC(=O)CC#N)cc2)C1 (stereo unspecified) | -2.2 | 98.5* | -4.4 | 2.1 | 1.7 | -2.5
CC1(C)OC2OC(C(=O)N/N=C/c3cc(Br)ccc3O)C3OC(C)(C)OC3C2O1 (stereo unspecified) | -3.8 | -2.3 | 60.0* | 6.9 | 1.9 | -6.1
CCC(=O)Nc1ccc2c(c1)C(=O)N(C)[C@H]1CC[C@H](CC(=O)NCC3CC3)O[C@H]1CO2 | 0.3 | x | -7.1 | x | x | 60.1*
O=C(N/N=C/c1cccc2ccccc12)c1ccncc1 | -0.9 | -7.6 | 5.1 | 5.3 | -1.0 | 0.2
C[C@H]1CN([C@@H](C)CO)C(=O)c2cc(C3=CCCCC3)cnc2O[C@@H]1CN(C)C(=O)NC1CCCC1 | 12.1 | x | -4.4 | x | x | 1.0
CCc1ccc(NC(=O)CSc2nc(O)cc(=O)n2C2CCCC2)cc1 | x | 99.3* | 5.3 | 0.2 | -2.6 | 7.6
COC(=O)C1C(O)=C(C(C)=N)C(=O)CC1(C)C (stereo unspecified) | -13.1 | 97.7* | -5.5 | -2.7 | 4.1 | x
C/C=C/c1ccc([C@H]2[C@@H](CO)N(Cc3cncnc3)C23CN(C(C)=O)C3)cc1 | x | x | x | x | x | -0.8
C[C@H](CO)N1C[C@H](C)[C@H](CN(C)C)Oc2ccc(NC(=O)CCCCCC(=O)Nc3ccccc3N)cc2C1=O | x | x | x | x | x | 7.8
C[C@H](CO)N1C[C@H](C)[C@H](CN(C)S(=O)(=O)c2ccccc2)Oc2ccc(NS(=O)(=O)c3ccc(F)cc3)cc2C1=O | 2.5 | x | 25.1 | x | x | x
Nc1ccn(CC(=O)NCc2ccccc2)c(=O)n1 | 6.5 | -17.8 | -1.2 | 2.7 | -6.8 | -3.7
COc1cc(/C=C2/C(=O)N(c3ccc(C)c(C)c3)N=C2C)cc([N+](=O)[O-])c1O | -2.4 | 44.8 | 27.1 | 4.6 | 1.2 | 0.6
Cc1ccccc1/C(N)=N/O | x | x | 3.6 | -1.4 | 15.3 | x
O=S(=O)(c1ccc(NC(=S)N2CCN(c3ccc(O)cc3)CC2)cc1)N1CCOCC1 | 1.4 | 99.3* | x | -2.8 | -0.1 | -1.5
Cc1csc(Nc2ccccc2)[n+]1-c1ccccc1 | x | 98.8* | x | -0.5 | 3.8 | 9.5
COc1ccc(S(=O)(=O)N(C)C[C@@H]2Oc3ccc(NS(=O)(=O)c4ccccc4)cc3CC(=O)N([C@H](C)CO)C[C@@H]2C)cc1 | -3.5 | x | 6.6 | x | x | -0.1
O=C(O)c1ccc(NC2=C/C(=N/S(=O)(=O)c3cccs3)c3ccccc3C2=O)cc1 | 0.5 | x | x | 41.7* | -12.2 | 5.8
O=C(CCc1nc2ccccc2[nH]1)Nc1ccccc1 | -0.5 | x | -5.5 | -10.3 | -8.1 | x
COc1ccc(NCc2ccc([N+](=O)[O-])s2)c(OC)c1 | x | 97.9* | 6.3 | 5.8 | 3.9 | x
NS(=O)(=O)c1ccc(CCNC(=O)CN2CCN(c3ccccc3O)CC2)cc1 | x | 98.9* | 26.5 | 6.3 | 10.2 | 0.4
c1ccc(N2N=C(c3cccs3)CC2c2ccco2)cc1 (stereo unspecified) | -5.5 | 97.5* | -56.2 | 9.2 | -3.5 | x
S=c1[nH]nc(-c2ccc(Br)cc2)n1-c1ccc(Br)cc1 | -3.7 | u | -3.3 | 15.9 | 11.1 | 1.1
COCC(=O)Nc1ccc2c(c1)OC[C@@H](C)N(Cc1cc(-c3ccccc3)on1)C[C@@H](C)[C@H](OC)CN(C)C2=O | 1.5 | x | 7.5 | x | x | -6.0
CCCc1c(C)nc(N2CCN(c3ccccc3OC)CC2)[nH]c1=O | 4.0 | x | -1.2 | 31.9* | 2.0 | 0.6
COc1cc(/C=N/N2CCCCC2)cc([N+](=O)[O-])c1O | -4.5 | 98.4* | x | 17.4 | -6.8 | 0.9
SMILES | PglD DTNB | ALR H2O2 inh | ARNT TACC3 PPI | CendR NRP1 mod | PDI inh | ERp5 block
CSc1cccc(CN2CCN(CCc3ccccc3)C(CCO)C2)c1 (stereo unspecified) | x | -7.6 | -8.8 | 4.6 | -6.2 | 1.6
COc1ccccc1C(C)Nc1ccc(S(=O)(=O)N2CCN(C)CC2)cc1[N+](=O)[O-] (stereo unspecified) | 11.4 | -3.3 | 64.6* | 13.8 | -3.5 | -1.5
O=C(Nc1ccc(F)cc1)N[C@H]1CC[C@H](CCNS(=O)(=O)c2ccccc2F)O[C@@H]1CO | -3.5 | x | 4.4 | x | x | 9.5
O=[N+]([O-])c1c(Nc2ccccc2O)ccc2nonc12 | 0.0 | 10.0 | 1.7 | 25.3* | -13.4 | -4.5
O=S(=O)(O)c1cc(O)c2cc(Nc3ccccc3)ccc2c1 | 2.4 | x | 19.5 | 41.9* | -1.5 | 12.8
Cc1c(Nc2scc(-c3ccccc3)[n+]2-c2ccccc2)c(=O)n(-c2ccccc2)n1C | x | -10.8 | 23.6 | 10.9 | -0.3 | x
Cc1ccc(-c2cc(C(=O)NC3=NCCS3)c3ccccc3n2)cc1C | 3.5 | 89.9* | -2.9 | -5.9 | 1.6 | x
O=C(Nc1cccc(F)c1)N1CC(=O)N2[C@H](CO)[C@H](c3ccc(-c4ccccc4F)cc3)[C@H]2C1 | x | x | x | x | x | -0.3
CC(C)N1CCc2c(sc(NC(=O)CCS(=O)(=O)c3ccccc3)c2C(N)=O)C1 | 6.3 | -3.2 | -3.3 | 25.1* | 5.7 | 1.8
O=C(C[C@H]1CC[C@@H]2[C@H](COC[C@H](O)CN2C(=O)c2cnccn2)O1)NCc1ccccc1 | 0.0 | x | -3.8 | x | x | 11.5
N#Cc1cccc(-c2ccc3c(c2)[C@H]2[C@H](CCN2C(=O)C2CCCCC2)[C@@H](CO)N3)c1 | -2.6 | x | -3.0 | x | x | 0.8
C[C@H](CO)N1C[C@H](C)[C@@H](CN(C)C(=O)Nc2ccc(F)cc2)Oc2c(NS(=O)(=O)c3cccs3)cccc2C1=O | 5.5 | x | 4.4 | x | x | 7.6
CN(C1=C(NC(=O)c2ccccc2)C(=O)c2ccccc2C1=O)C1CCS(=O)(=O)C1 (stereo unspecified) | x | x | x | 44.9* | 8.2 | 6.1
CC(C)C[C@@H](CSc1ccc(Br)cc1)N1CCN(CC(C)C)CCC1=O | 2.7 | x | -5.8 | 21.2* | 1.0 | -6.4
COC(=O)CNc1c(-c2ccccn2)nc2ccc(Br)cn12 | -4.2 | -14.5 | 62.2* | -4.0 | -2.3 | x
Cc1ccc(S(=O)(=O)N(C)C[C@@H]2OCCCC[C@@H](C)Oc3ccc(NC(=O)c4ccncc4)cc3C(=O)N([C@@H](C)CO)C[C@H]2C)cc1 | 0.3 | x | -7.0 | x | x | 2.8
CN1/C(=C/C=N/n2cnnc2)C(C)(C)c2ccccc21 | x | 94.2* | -1.9 | -22.6 | 10.5 | x
Cc1ccc(S(=O)(=O)N(C)C[C@@H]2OCCCC[C@H](C)Oc3ccc(NC(=O)NC4CCCCC4)cc3C(=O)N([C@H](C)CO)C[C@H]2C)cc1 | -0.5 | x | -0.8 | x | x | 2.0
O=S(=O)(NCCO)c1ccc2c(c1)Cc1cc(S(=O)(=O)NCCO)ccc1-2 | -10.6 | -21.4 | -6.2 | 4.2 | -3.3 | 0.9
O=S(=O)(Nc1ccc(Cl)cc1NS(=O)(=O)c1ccccc1)c1ccccc1 | 2.7 | x | -7.0 | 17.2* | -4.6 | 7.6
CC(=O)NC(C)C(c1cccs1)N1CCN(c2ccccc2)CC1 (stereo unspecified) | x | 98.9* | -3.7 | 9.9 | -13.1 | x
Cc1cccc(-c2nc(CS(=O)CC(=O)N3CCCCC3)c(C)o2)c1 (stereo unspecified) | -5.3 | 99.6* | -1.1 | -9.2 | x | -2.0
COCCN(C(=O)CN1CCCc2ccccc21)c1c(N)n(Cc2ccccc2)c(=O)[nH]c1=O | -0.7 | 18.8 | 15.1 | 26.4* | -0.7 | x
CN(C)S(=O)(=O)c1cc(NC(=O)CN2CCN(c3ccc(O)cc3)CC2)ccc1Cl | x | 100.2* | -3.3 | 8.7 | 9.7 | -0.7

Bioassay records as filed in PubChem.
